Molecules are shown by their SMILES. Out of some 65,000 compounds screened, about 2,100 (3.2%) showed an effect of 50% or more. The median lay at about -52%. The full list was thinned out, with strong results kept by preference.

The test concerns Plasmodium falciparum. The experiment in a line: Screen against P. falciparum Asexual Blood Stage (ABS), at 5uM. Type of test: functional, Dd2. The note with it: tested at 5 uM.
Take `CC(C)(C)CN(CCC#N)C(=O)c1cccc(CC#N)c1`: the INHIBITION is -98%. Consider `CN1CCN(c2ccccc2CNC(=O)CSC(F)(F)F)CC1`, for which the INHIBITION was 67.3%.

For `CC(CN1CCOCC1)n1cncc1-c1cnn(Cc2ccccc2)c1` (stereo not drawn), the INHIBITION is on record as -46.1%. In the case of `CC(C1CCN(Cc2ccc(N(C)C)nc2)CC1)N1CCOCC1` (stereo not drawn), the INHIBITION was -5.43%. Regarding `FC(F)(F)C1CCCn2c(CNCc3ccco3)nnc21` (stereo not drawn), the INHIBITION is recorded as -67%. For `CCc1nc(C)cn1C(=O)Nc1ccc(F)cc1` the value was -11.7%; for `Cc1cccc(N2CCOCC3(C2)CN(c2ccoc2)C(=O)CO3)n1` (stereo not drawn), 66.9%. Turning to `COCCN(CC1CCCN(C2Cc3ccccc3C2)C1)C(=O)CSC` (stereo not drawn), the INHIBITION was 1.3%. The result for `CC(C)N(C)Cc1cnc2n1CCN(C(=O)c1cccs1)C2` reads 62.6%. For `Cc1nc(C)n(CC2CCCN2Cc2nc(-c3ccco3)no2)n1` (stereo not drawn) the value was -131%; for `NC(=O)c1cccc(CN2CCc3c(ncn3C3CC3)C2)c1`, -158%. Regarding `COc1ccc(F)c(CN2CCCC(O)(CNCc3ccon3)C2=O)c1` (stereo not drawn), the INHIBITION is given as -19%. For the compound `CC(C)c1noc(CCC(=O)N2CCSCC2)n1`, the INHIBITION is -159%. As to `CC(C)NS(=O)(=O)c1ccccc1CNCc1cccc(O)c1`, the INHIBITION was 26%. Consider `Cc1ccc(CN2CCS(=O)(=O)C(C)(C)C2)cc1C`, for which the INHIBITION was -98.2%. In the case of `CCN1CCN(c2ccc(F)cc2C(C)NCc2noc(C)n2)CC1` (stereo not drawn), the INHIBITION is 53.9%. For the compound `COc1ccccc1-c1ncc(CN2C[C@@H](N(C)C)[C@H](C(C)C)C2)s1`, the INHIBITION is recorded as 54.7%.

Regarding `CCCc1nccn1-c1cccc(CN2CCCC2)c1`, the INHIBITION amounted to 53.1%. For the compound `CCN(C(=O)CN1CCCN(c2nc(C)ns2)CC1)C1CC1`, the INHIBITION was -126%. As to `CS(=O)(=O)N1CCC(c2nc3ccc(-c4cccc(F)c4)cn3n2)CC1`, the INHIBITION is reported as -44.9%. In the case of `CCCNC(=O)c1sccc1N(C)S(=O)(=O)c1ccc(Cl)cc1`, the INHIBITION is recorded as -84%. Consider `O=C([C@H]1C[C@@H]2CCN(c3cccc(F)c3)C[C@H]2O1)N1CCCC1`, for which the INHIBITION was -20.3%.

`CN(C)C(CNCc1nc(-c2ccsc2)no1)c1cccs1` (stereo not drawn): the INHIBITION is 12.3%. As for `O=C(c1c[nH]cn1)N1CCC(F)(F)C2(CCN(c3cnccn3)C2)C1` (stereo not drawn), the INHIBITION is -94.9%.

Turning to `CNc1cccc(C2CCCN(C(=O)Cc3ccccc3)C2)n1` (stereo not drawn), the INHIBITION was found to be -62.3%. Turning to `CS(=O)(=O)NCC1CCCCN1Cc1cccc(C#N)c1` (stereo not drawn), the INHIBITION is reported as -92.3%. For `CSc1nccc(N2CCC3(CCCN(Cc4cccc(C)c4)C3)C2)n1` (stereo not drawn), the INHIBITION is 27.2%. With `O=C(NC1CCN(c2ncccc2F)C1)c1cccc(-n2ccnc2)c1` (stereo not drawn), the INHIBITION is reported as -41.7%. For `Cc1cccc(N2CC[C@H]3[C@H](CO[C@@H]3CN(C)Cc3ccco3)C2)n1` the value was 7.29%. With `Cc1ccc(N2CCCC(NCc3c(C)noc3C)C2)nn1` (stereo not drawn), the INHIBITION is given as -2.57%.

Regarding `CC(NC(=O)NCCCc1n[nH]c(N)c1C#N)c1cccc(Cl)c1` (stereo not drawn), the INHIBITION is given as 0.414%. Consider `Cc1cc(NC(=O)CN2CCCC2Cn2nc(C)nc2C)n(C)n1` (stereo not drawn), for which the INHIBITION is -142%. For `CC(Cn1cccn1)NCc1ccc(OCc2ccncc2)cc1` (stereo not drawn) the value was -96.3%; for `CC(C)(C)NC(=O)C1CSCN1C(=O)CCc1ccco1` (stereo not drawn), -87.6%; for `O=C(Nc1cccc(C2SCCS2)c1)C1CCCN1c1nccs1` (stereo not drawn), 36.7%. For `Cc1nc(N2CCOCC2)nc2c1CCN(Cc1ccsc1)CC2`, the INHIBITION is listed as -79.9%.

`O=c1cc(N2CCCC2)cnn1CC(F)F`: the INHIBITION was -88.9%. Regarding `CN(Cc1cccnc1)Cc1cncc2c1CCN(c1ccccn1)C2`, the INHIBITION is reported as -26.1%. `O=C1N(CCO)CCCC12CCN(Cc1nnc(C3CC3)o1)C2` (stereo not drawn): the INHIBITION is given as -77.7%. With `CC(c1nc(C2CC2)no1)N1CCN(Cc2noc(C3CC3)n2)CC1` (stereo not drawn), the INHIBITION is listed as -55.4%. On to `CN1CCN(C(CNC(=O)c2ccc(Cl)cc2F)c2cccs2)CC1` (stereo not drawn), for which the INHIBITION is reported as 53.9%. For the compound `Cc1nn(C)c(N2CCOCC2)c1CNC1CCc2ccccc21` (stereo not drawn), the INHIBITION was 45.3%. On to `COc1ccc2c(c1)OC1(CCN(Cc3ccc(F)cc3)CC1)CC2=O`, for which the INHIBITION is recorded as -50.5%. Turning to `Cc1nc(NS(=O)(=O)c2cccc(F)c2C)no1`, the INHIBITION is -25.8%.

For `CCC(=O)N1CCC2(CC1)COCCN2Cc1ccc(F)cc1`, the INHIBITION is reported as -31.7%.

Regarding `CN(C)C1CCN(c2cc(-c3ccccc3)nc3ccnn23)C1` (stereo not drawn), the INHIBITION is 51.3%. For the compound `CN1CCC2(CC1)CN(C(=O)c1cccnc1)c1ccc(Cl)cc12`, the INHIBITION came to 57.5%. Take `C[C@@H]1CN(CCOCc2ccccc2)CC[C@@]1(O)C1CCC1`: the INHIBITION is listed as 54.7%. Consider `CN(CC(=O)NCc1cccnc1N1CCCCC1)C(=O)c1cccs1`, for which the INHIBITION is recorded as -48.6%. `C[C@]1(O)CN(CCC(N)=O)CC[C@@H]1Oc1cccc(F)c1`: the INHIBITION was -39.3%. Take `O=C(NC1CCCC1)c1cc2c(s1)CCN2C(=O)c1ccccc1`: the INHIBITION was found to be -63.7%.

On to `Cc1ccc(C(CNCc2cccc3c2OCO3)N2CCOCC2)o1` (stereo not drawn), for which the INHIBITION was 65.7%. With `c1ccc(SCCN2CCCC(Cn3ccnc3)C2)cc1` (stereo not drawn), the INHIBITION is reported as -1.54%.

These data come from ChEMBL document CHEMBL4513216, “Probing the Open Global Health Chemical Diversity Library for Multistage-Active Starting Points for Next-Generation Antimalarials” (ACS Infect Dis, 2020).
